# From a collection of fitness landscapes (doi:10.1016/j.celrep.2020.107928)
# In all, about 81,000 sequences were measured (“one-hybrid fitness for binding NBS DNA”: median about -0.1, highest 2% from about 0.36 on). For the sample, the highest values were picked, then their nearest neighbours and some sequences at random.
# B1: Caulobacter ParB omega fusion; a variant is named by its letters at X, in order, B8GW30 (parent)
# chain: MESVVVGEPGMSEGRRGLGRGLSALLGEVDAAPAQAPGEQLGGSREAPIEILQRNPDQPRRTFREEDLEDLSNSIREKGVLQPILVRPSPDTAGEYQIVAGERAWRAAQRAGLKTVPIMVRELDDLAVLEIGIIENVQRADLNVLEEALSYKVLMEKFERTQENIAQTIGKSXSHVANXMRLLXLPDEVQSYLVSGELTAXHARAIAAAADPVALAKQIIEGGLSVRETEALARKAPNLSAGKSKGGRPPRVKDTDTQALESDLSSVLGLDVSIDHRGSTGTLTITYATLEQLDDLCNRLTRGI
# Variants of: B1
# Assay: one-hybrid fitness for binding NBS DNA (the Noc-binding site; scaled: cognate 1, non-cognate 0); higher = stronger binding
# Settings: with NBS DNA site
# Method in brief: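 On M9-minus-histidine containing 0.1 mM IPTG and 5 mM 3-AT, E. coli USO cells with a HIS3 reporter, site 19 bp from the promoter, grew 48 hours at 37°C to select Caulobacter ParB libraries randomised at four specificity codons. Plasmids from before and after were Illumina-sequenced, with three replicate libraries pooled and variants under 10 reads left out. Fitness is the log change in variant-to-wild-type read ratio, rescaled against cognate and non-cognate.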
row,Variant,one-hybrid fitness for binding NBS DNA
1,HVSS,≤ 0.2
2,QSYQ,≤ 0.2
3,QCRQ,0.527
4,QTCQ,≤ 0.2
5,QRIQ,≤ 0.2
6,QRRQ,0.496
7,QRYQ,0.35
8,QSDQ,≤ 0.2
9,QTRQ,0.581
10,QTYQ,≤ 0.2
11,QPRQ,≤ 0.2
12,QSRQ,0.413
13,QHRQ,0.33
14,AGTH,≤ 0.2
15,MNRA,≤ 0.2
16,FAPL,≤ 0.2
17,KVYR,≤ 0.2
18,IVTS,≤ 0.2
19,MDCS,≤ 0.2
20,CHRG,≤ 0.2
21,PCMS,≤ 0.2
22,KLNI,≤ 0.2
23,PANI,≤ 0.2
24,HTQS,≤ 0.2
25,DLLT,≤ 0.2
26,QKRQ,0.415

row,Variant,one-hybrid fitness for binding NBS DNA
1,QMRQ,0.437
2,QKNQ,0.245
3,QMLQ,≤ 0.2
4,QKSQ,≤ 0.2
5,QMSQ,0.242
6,WNMG,≤ 0.2
7,PCVV,≤ 0.2
8,QGRA,≤ 0.2
9,TPPQ,≤ 0.2
10,QTFT,0.515
11,QTAG,≤ 0.2
12,QTFC,≤ 0.2
13,QTAT,0.595
14,QTFM,≤ 0.2
15,QTAF,≤ 0.2
16,MPRS,≤ 0.2
17,QVPV,≤ 0.2
18,YMPV,≤ 0.2
19,QHQA,0.315
20,QPQA,≤ 0.2
21,QCQA,0.372
22,QRQA,0.611
23,QAQA,0.252
24,QSQA,0.248
25,RSSN,≤ 0.2
26,RCSR,0.527

row,Variant,one-hybrid fitness for binding NBS DNA
1,RPSR,≤ 0.2
2,RFSR,0.248
3,RSSR,0.437
4,RSSH,≤ 0.2
5,CVPS,≤ 0.2
6,VSVV,≤ 0.2
7,PVFF,≤ 0.2
8,GQRG,≤ 0.2
9,KRDA,≤ 0.2
10,KRNA,0.384
11,KCKA,≤ 0.2
12,KCNA,≤ 0.2
13,KRRA,0.524
14,KRFA,0.277
15,KRKA,0.552
16,KRVA,≤ 0.2
17,KRYA,0.313
18,QDQP,≤ 0.2
19,VKIM,≤ 0.2
20,TAPS,≤ 0.2
21,DPGG,≤ 0.2
22,TPCF,≤ 0.2
23,YQMR,≤ 0.2
24,QCRH,0.693
25,QCYH,0.257
26,QSYH,≤ 0.2

row,Variant,one-hybrid fitness for binding NBS DNA
1,QSRP,0.242
2,QSRH,0.535
3,QPRH,≤ 0.2
4,HHWC,≤ 0.2
5,RSPR,≤ 0.2
6,RDRR,≤ 0.2
7,RSYR,0.381
8,RCDR,0.255
9,RSIR,0.207
10,RPRR,≤ 0.2
11,RCRR,0.77
12,RFDR,≤ 0.2
13,RFYR,≤ 0.2
14,RCYR,0.518
15,RFRR,0.486
16,RPYR,≤ 0.2
17,RPCV,≤ 0.2
18,MHMS,≤ 0.2
19,FEYF,≤ 0.2
20,SDMT,≤ 0.2
21,MIYS,≤ 0.2
22,TKTV,≤ 0.2
23,PMHR,≤ 0.2
24,LLCI,≤ 0.2
25,RSRP,≤ 0.2
26,RSRR,0.664

row,Variant,one-hybrid fitness for binding NBS DNA
1,QQPL,≤ 0.2
2,PLCI,≤ 0.2
3,GLAR,≤ 0.2
4,HQST,≤ 0.2
5,TWRR,≤ 0.2
6,QYGK,≤ 0.2
7,QYLP,≤ 0.2
8,QYIR,0.346
9,QYYR,0.466
10,QYGC,≤ 0.2
11,QYDT,0.272
12,QYGT,0.421
13,QYNP,≤ 0.2
14,QYLS,0.256
15,QYLR,0.436
16,QYNT,0.488
17,QYPR,0.27
18,NGTR,≤ 0.2
19,DDKT,≤ 0.2
20,MCAC,≤ 0.2
21,HSLM,≤ 0.2
22,FAHM,≤ 0.2
23,KQAV,≤ 0.2
24,DLQG,≤ 0.2
25,QYRF,0.248
26,QYGM,≤ 0.2

row,Variant,one-hybrid fitness for binding NBS DNA
1,QYCS,0.301
2,QYCN,≤ 0.2
3,QYER,0.31
4,QYRR,0.979
5,QYGG,≤ 0.2
6,QYHN,≤ 0.2
7,QYHP,≤ 0.2
8,QYCR,0.462
9,QYHS,0.417
10,QYGR,0.553
11,WNEY,≤ 0.2
12,VWCR,≤ 0.2
13,ATSP,≤ 0.2
14,GRTC,≤ 0.2
15,VDLS,≤ 0.2
16,QYGN,≤ 0.2
17,QYNN,≤ 0.2
18,QYNS,0.437
19,QYDR,0.305
20,QYSD,≤ 0.2
21,QYSR,0.499
22,QYDS,0.203
23,QYNR,0.599
24,QYSN,≤ 0.2
25,QYGS,0.377
26,QYNH,0.246

row,Variant,one-hybrid fitness for binding NBS DNA
1,QYGD,≤ 0.2
2,KTNH,≤ 0.2
3,HNTA,≤ 0.2
4,HIMR,≤ 0.2
5,YTFW,≤ 0.2
6,SKSC,≤ 0.2
7,VRCG,≤ 0.2
8,PIKT,≤ 0.2
9,QYMD,≤ 0.2
10,QYWR,0.414
11,QYHG,≤ 0.2
12,QYWS,0.204
13,QYMR,0.482
14,QYQK,≤ 0.2
15,QYWH,≤ 0.2
16,QYQR,0.493
17,QYQC,≤ 0.2
18,QYHR,0.541
19,QYHD,≤ 0.2
20,QYMF,≤ 0.2
21,NPVN,≤ 0.2
22,YEWR,≤ 0.2
23,QQIF,≤ 0.2
24,YGVH,≤ 0.2
25,SDSA,≤ 0.2
26,TTTF,≤ 0.2

row,Variant,one-hybrid fitness for binding NBS DNA
1,EAYV,≤ 0.2
2,QLSK,≤ 0.2
3,GGTS,≤ 0.2
4,IDHN,≤ 0.2
5,HIKY,≤ 0.2
6,SKIG,≤ 0.2
7,APVA,≤ 0.2
8,DMKT,≤ 0.2
9,NMKT,≤ 0.2
10,QMKT,0.75
11,QMVN,≤ 0.2
12,QMVT,0.373
13,EKHS,≤ 0.2
14,VRAW,≤ 0.2
15,HGTC,≤ 0.2
16,VCQG,≤ 0.2
17,HNDV,≤ 0.2
18,TFTP,≤ 0.2
19,WASL,≤ 0.2
20,AFSH,≤ 0.2
21,QKHR,0.661
22,QKGR,0.616
23,QKER,0.363
24,QKGP,≤ 0.2
25,QKHY,0.206
26,QKYP,≤ 0.2

row,Variant,one-hybrid fitness for binding NBS DNA
1,QKRR,0.993
2,QKYR,0.505
3,QKHN,≤ 0.2
4,DKRR,≤ 0.2
5,NKRR,0.235
6,QKGN,≤ 0.2
7,PTNP,≤ 0.2
8,HCFY,≤ 0.2
9,IFEL,≤ 0.2
10,SQFR,≤ 0.2
11,SQRR,≤ 0.2
12,VILC,≤ 0.2
13,QAWG,≤ 0.2
14,NLDR,≤ 0.2
15,PTAP,≤ 0.2
16,DHKN,≤ 0.2
17,EVMR,≤ 0.2
18,TDVL,≤ 0.2
19,SRRL,≤ 0.2
20,GLRT,≤ 0.2
21,RKHR,0.648
22,RKNP,≤ 0.2
23,RKNR,0.639
24,RKHQ,≤ 0.2
25,RKHF,≤ 0.2
26,RKYF,≤ 0.2

row,Variant,one-hybrid fitness for binding NBS DNA
1,RKYR,0.573
2,RKNC,0.281
3,RKDR,0.443
4,RKYN,≤ 0.2
5,GTKM,≤ 0.2
6,DLTE,≤ 0.2
7,LAPI,≤ 0.2
8,SAAD,≤ 0.2
9,NGLS,≤ 0.2
10,NRSI,≤ 0.2
11,RRTL,≤ 0.2
12,LHEN,≤ 0.2
13,HLQP,≤ 0.2
14,MMSM,≤ 0.2
15,LRWK,≤ 0.2
16,RKGH,0.301
17,RKGP,≤ 0.2
18,RKQR,0.573
19,RKGR,0.606
20,RKSR,0.581
21,RKQQ,≤ 0.2
22,RKWR,0.49
23,RKQM,≤ 0.2
24,RKWP,≤ 0.2
25,RKSD,≤ 0.2
26,RKWH,≤ 0.2

row,Variant,one-hybrid fitness for binding NBS DNA
1,RKSH,0.211
2,MTIG,≤ 0.2
3,VDYG,≤ 0.2
4,AHFR,≤ 0.2
5,QHIC,≤ 0.2
6,TCFS,≤ 0.2
7,VSQV,≤ 0.2
8,PITE,≤ 0.2
9,GSCV,≤ 0.2
10,NCKS,≤ 0.2
11,YSQQ,≤ 0.2
12,MHKT,≤ 0.2
13,PLRH,≤ 0.2
14,SRLF,≤ 0.2
15,IRKG,≤ 0.2
16,HKFT,≤ 0.2
17,RKRR,0.736
18,RKRM,0.258
19,RKRK,0.222
20,PTAM,≤ 0.2
